Source: PubChem BioAssay
Active and inactive are the calls of the source.

Tests used:
[1] = test system: Noggin (protein binding on small-molecule microarray); assay: small molecules binding Noggin protein – biochemical, 635/667 nm fluorescence, primary screen (AID 1095); conditions: 635 nm fluorescence, higher = more signal;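 also: score merges 667 nm feature fluorescence with signal to noise over triplicate slides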
[2] = target: Neurogenic locus notch homolog protein 3 (Homo sapiens) (UniProt Q9UM47); assay: small molecules binding NOTCH3 protein – biochemical, 635/667 nm fluorescence, primary screen (AID 1096); conditions: small-molecule microarray, 635 nm fluorescence, higher = more signal
Chain of Neurogenic locus notch homolog protein 3 (Homo sapiens) (Q9UM47 whole entry, looked up): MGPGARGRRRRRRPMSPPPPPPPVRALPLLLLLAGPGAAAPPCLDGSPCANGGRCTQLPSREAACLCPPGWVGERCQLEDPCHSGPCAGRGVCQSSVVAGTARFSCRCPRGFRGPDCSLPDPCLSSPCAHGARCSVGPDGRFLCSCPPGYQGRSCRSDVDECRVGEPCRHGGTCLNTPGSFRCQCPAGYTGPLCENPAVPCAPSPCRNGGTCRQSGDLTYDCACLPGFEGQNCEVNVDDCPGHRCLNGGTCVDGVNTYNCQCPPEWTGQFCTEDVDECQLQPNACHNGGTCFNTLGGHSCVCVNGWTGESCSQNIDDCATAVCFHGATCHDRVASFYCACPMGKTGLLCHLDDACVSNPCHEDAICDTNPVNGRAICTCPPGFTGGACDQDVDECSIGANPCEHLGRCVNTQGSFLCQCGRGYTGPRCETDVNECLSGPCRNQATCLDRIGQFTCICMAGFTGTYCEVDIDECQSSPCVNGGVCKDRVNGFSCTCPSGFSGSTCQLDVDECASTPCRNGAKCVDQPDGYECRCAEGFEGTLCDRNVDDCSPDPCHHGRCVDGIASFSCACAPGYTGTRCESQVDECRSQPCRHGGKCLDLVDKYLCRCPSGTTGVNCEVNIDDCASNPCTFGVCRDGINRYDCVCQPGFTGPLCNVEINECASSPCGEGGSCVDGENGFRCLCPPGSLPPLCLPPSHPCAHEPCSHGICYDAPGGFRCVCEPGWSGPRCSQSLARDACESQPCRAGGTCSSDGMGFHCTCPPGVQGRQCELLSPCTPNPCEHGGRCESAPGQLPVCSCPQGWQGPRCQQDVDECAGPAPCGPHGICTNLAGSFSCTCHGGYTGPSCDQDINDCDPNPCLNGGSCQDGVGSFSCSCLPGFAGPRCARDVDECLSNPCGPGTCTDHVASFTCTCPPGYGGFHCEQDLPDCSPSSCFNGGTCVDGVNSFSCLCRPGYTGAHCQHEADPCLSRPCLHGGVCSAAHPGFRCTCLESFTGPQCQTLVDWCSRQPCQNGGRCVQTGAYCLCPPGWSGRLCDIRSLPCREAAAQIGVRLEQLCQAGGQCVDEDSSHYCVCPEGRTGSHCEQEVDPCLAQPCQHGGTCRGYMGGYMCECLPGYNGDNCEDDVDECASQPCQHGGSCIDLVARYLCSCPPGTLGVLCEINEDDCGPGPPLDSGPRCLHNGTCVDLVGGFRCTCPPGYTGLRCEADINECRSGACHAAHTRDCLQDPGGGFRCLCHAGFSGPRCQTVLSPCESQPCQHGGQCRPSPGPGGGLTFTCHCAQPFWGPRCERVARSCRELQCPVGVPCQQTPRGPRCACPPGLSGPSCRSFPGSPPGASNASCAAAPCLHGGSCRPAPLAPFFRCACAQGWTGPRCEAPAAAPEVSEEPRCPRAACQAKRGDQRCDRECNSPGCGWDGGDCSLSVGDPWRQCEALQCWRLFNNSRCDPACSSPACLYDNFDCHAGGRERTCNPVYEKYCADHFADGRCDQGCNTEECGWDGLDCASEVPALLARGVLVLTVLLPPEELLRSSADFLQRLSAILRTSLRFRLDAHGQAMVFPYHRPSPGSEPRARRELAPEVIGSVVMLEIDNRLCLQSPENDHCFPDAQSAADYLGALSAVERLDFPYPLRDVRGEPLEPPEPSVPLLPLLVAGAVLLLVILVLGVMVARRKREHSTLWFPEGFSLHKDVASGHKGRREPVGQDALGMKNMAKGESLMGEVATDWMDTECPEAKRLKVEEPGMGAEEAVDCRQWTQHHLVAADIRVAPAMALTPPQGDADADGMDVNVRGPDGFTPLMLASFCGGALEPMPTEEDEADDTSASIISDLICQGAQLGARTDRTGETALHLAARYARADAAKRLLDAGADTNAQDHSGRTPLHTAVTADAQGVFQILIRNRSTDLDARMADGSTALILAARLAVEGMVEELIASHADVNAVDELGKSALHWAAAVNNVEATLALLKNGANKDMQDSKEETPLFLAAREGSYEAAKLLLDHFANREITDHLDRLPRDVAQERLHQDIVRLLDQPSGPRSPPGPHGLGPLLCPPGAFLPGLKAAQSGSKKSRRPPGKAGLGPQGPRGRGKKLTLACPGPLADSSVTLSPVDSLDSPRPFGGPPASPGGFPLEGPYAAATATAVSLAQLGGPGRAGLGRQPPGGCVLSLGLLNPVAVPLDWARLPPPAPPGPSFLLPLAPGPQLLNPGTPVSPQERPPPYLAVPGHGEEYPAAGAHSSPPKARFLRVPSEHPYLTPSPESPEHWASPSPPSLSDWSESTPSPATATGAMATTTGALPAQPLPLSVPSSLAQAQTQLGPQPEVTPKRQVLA

[3] = probe aEGFR binding to arrayed compounds – biochemical, biotinylated probe, 635/667 nm fluorescence, primary screen (AID 1097); conditions: small-molecule microarray, higher = more signal;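 also: probe is a biotinylated anti-EGFR antibody binding compounds printed on slides; score combines fluorescence near 667 nm and signal to noise of each spot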
[4] = test system: Plasmodium falciparum Sir2 (PF13_0152, Sir2A); assay: Plasmodium falciparum Sir2A binding compounds – biochemical, small-molecule microarray, 635 nm fluorescence, primary screen (AID 1098); conditions: fluorescence 635 nm, higher = more signal;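 also: score merges spot fluorescence intensity with its signal-to-noise ratio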
[5] = probe aDKK1 binding to arrayed compounds – biochemical, biotinylated probe, 635/667 nm fluorescence, primary screen (AID 1099); conditions: small-molecule microarray, higher = more signal;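 also: score merges 667nm spot fluorescence with signal to noise across triplicate slides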
[6] = probe aCHRDL2 binding to arrayed compounds – biochemical, biotinylated probe, 635/667 nm fluorescence, primary screen (AID 1100); conditions: small-molecule microarray, higher = more signal
[7] = change in splice reporter luminescence, either direction, cell-based, HEK293, spliceosome inhibition project, primary screen (AID 1101); conditions: HEK293 splicing luciferase reporter, 24 h, higher = more signal, called active from +8 up or from −8 down;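 also: HEK293 cells carrying a splicing-competent luciferase reporter gene; test concentration not given here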
[8] = target: Fibroblast growth factor 10 (Homo sapiens) (UniProt O15520); assay: compounds binding fibroblast growth factor 10 – biochemical, small-molecule microarray, 635 nm fluorescence, primary screen (AID 1102); conditions: FGF10 binding, fluorescence 635 nm, higher = more signal
Chain of Fibroblast growth factor 10 (Homo sapiens) (O15520 whole entry, looked up): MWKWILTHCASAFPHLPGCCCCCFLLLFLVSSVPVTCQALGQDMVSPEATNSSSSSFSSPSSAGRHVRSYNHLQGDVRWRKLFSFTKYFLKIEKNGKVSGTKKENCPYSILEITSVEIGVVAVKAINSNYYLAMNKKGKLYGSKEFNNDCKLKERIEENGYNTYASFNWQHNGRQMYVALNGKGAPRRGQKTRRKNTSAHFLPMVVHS

[9] = test system: glycogen synthase kinase-3 (GSK3A per assay name; protocol says GSK3B); assay: compounds binding glycogen synthase kinase-3 – biochemical, small-molecule microarray, 635 nm fluorescence, GSK3A, primary screen (AID 1103); conditions: fluorescence 635 nm, higher = more signal; also: the record names both GSK3A and GSK3B
[10] = target: Epidermal growth factor receptor (Homo sapiens) (UniProt P00533); assay: compounds binding epidermal growth factor receptor – biochemical, small-molecule microarray, 635 nm fluorescence, primary screen (AID 1104); conditions: EGFR binding, higher = more signal;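 also: score merges 667 nm emission intensity with spot signal to noise over triplicate slides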
Chain of Epidermal growth factor receptor (Homo sapiens) (P00533 whole entry, looked up): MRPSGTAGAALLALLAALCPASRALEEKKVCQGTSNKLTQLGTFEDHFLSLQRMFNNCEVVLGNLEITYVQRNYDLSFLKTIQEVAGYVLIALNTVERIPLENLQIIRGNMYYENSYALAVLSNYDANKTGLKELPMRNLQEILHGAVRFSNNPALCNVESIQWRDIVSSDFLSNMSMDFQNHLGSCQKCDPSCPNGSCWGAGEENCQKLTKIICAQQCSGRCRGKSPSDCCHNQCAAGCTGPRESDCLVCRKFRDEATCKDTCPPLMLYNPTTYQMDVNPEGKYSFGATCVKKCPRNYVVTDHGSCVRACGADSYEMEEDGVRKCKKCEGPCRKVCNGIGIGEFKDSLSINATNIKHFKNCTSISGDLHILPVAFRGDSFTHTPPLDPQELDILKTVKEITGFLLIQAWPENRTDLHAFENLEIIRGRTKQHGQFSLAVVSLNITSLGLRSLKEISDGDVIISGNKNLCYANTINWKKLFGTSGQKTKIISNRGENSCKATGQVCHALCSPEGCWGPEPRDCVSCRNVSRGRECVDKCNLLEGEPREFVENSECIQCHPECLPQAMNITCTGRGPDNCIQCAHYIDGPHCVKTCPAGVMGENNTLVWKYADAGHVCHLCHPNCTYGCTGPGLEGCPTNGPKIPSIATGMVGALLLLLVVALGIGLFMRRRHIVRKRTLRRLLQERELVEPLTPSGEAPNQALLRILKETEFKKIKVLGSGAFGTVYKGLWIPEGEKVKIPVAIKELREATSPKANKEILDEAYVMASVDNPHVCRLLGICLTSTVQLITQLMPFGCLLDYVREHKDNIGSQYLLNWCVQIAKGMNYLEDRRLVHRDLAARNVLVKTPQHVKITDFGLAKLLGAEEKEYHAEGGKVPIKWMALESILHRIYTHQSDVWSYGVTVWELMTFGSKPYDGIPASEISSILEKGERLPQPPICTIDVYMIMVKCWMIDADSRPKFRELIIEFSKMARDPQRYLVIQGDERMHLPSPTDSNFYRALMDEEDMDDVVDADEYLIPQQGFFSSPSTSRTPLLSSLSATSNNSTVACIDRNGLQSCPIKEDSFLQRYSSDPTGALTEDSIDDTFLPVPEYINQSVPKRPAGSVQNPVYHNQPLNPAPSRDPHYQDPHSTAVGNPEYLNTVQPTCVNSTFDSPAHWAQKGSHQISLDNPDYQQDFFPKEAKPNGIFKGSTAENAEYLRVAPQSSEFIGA

[11] = target: Follistatin-related protein 3 (Homo sapiens) (UniProt O95633); assay: compounds binding follistatin-related protein 3 – biochemical, small-molecule microarray, 635 nm fluorescence, primary screen (AID 1105); conditions: FSTL3 binding, higher = more signal;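 also: score merges emission near 667 nm and signal to noise per printed spot across three slides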
Chain of Follistatin-related protein 3 (Homo sapiens) (O95633 whole entry, looked up): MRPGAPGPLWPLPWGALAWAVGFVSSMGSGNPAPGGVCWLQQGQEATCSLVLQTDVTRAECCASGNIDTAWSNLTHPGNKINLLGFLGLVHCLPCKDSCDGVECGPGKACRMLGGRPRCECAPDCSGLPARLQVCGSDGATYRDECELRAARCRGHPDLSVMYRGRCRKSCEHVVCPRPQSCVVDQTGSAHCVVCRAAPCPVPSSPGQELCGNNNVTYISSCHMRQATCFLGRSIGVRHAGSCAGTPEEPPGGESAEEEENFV

[12] = target: Dickkopf-related protein 1 (Homo sapiens) (UniProt O94907); assay: small molecules binding DKK1 protein – biochemical, small-molecule microarray, 635 nm fluorescence scan, primary screen (AID 1106); conditions: higher = more signal;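 also: score merges emission near 667 nm with signal to noise over three replicate slides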
Chain of Dickkopf-related protein 1 (Homo sapiens) (O94907 whole entry, looked up): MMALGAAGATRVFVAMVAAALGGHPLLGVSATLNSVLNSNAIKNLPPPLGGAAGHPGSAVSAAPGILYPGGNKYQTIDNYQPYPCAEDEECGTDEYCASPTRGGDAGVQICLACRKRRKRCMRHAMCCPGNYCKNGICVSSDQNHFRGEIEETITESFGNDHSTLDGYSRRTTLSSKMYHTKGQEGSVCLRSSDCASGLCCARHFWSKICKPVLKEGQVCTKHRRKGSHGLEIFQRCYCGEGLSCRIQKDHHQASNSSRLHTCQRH

[13] = test system: Inhibin beta A chain (activin A); assay: small molecules binding activin A – biochemical, small-molecule microarray, 635 nm fluorescence scan, primary screen (AID 1107); conditions: INHBA, higher = more signal;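 also: mouse activin A protein probed at 4.33 µg/mL on printed slides; score merges bound-protein fluorescence near 667 nm with spot signal-to-noise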
[14] = test system: Human papillomavirus type 1a protein E7 (residues 44-93); assay: small molecules binding HPV E7 44-93 – biochemical, small-molecule microarray, residues 44-93, 635 nm fluorescence, primary screen (AID 1108); conditions: fluorescence 635 nm, higher = more signal;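 also: E7 fragment applied at 1 µg/mL in TBST for 1 h at 4 C; score combines spot fluorescence with its signal to noise ratio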
[15] = hepatitis C replication reporter changes, two-sided – Huh7 cells, luciferase reporter, HCV replication inhibitor project, primary screen (AID 1109); conditions: Huh7 HCV replicon luciferase reporter, 48 h; higher = more signal;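 also: huh7 hepatoma cells harbouring a luciferase neomycin HCV replicon reporter; luciferase luminescence as measure of HCV replicon replication; test concentration not given here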
[16] = target: Left-right determination factor 2 (Homo sapiens) (UniProt O00292); assay: small molecules binding LEFTY2 protein – biochemical, small-molecule microarray, 635 nm fluorescence scan, primary screen (AID 1110); conditions: higher = more signal
Chain of Left-right determination factor 2 (Homo sapiens) (O00292 whole entry, looked up): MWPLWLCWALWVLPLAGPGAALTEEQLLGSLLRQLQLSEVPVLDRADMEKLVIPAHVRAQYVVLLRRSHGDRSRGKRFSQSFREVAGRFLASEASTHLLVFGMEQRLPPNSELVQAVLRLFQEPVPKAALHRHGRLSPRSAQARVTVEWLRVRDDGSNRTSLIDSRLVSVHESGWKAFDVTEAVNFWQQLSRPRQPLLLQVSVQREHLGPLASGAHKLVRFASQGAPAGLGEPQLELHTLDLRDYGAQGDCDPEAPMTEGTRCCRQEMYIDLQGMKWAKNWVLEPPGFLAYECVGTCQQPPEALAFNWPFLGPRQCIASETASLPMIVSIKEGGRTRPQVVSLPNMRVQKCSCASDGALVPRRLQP

[17] = target: Calmodulin-1 (Homo sapiens) (UniProt P0DP23); assay: small molecules binding calmodulin-1 with EGTA – biochemical, small-molecule microarray, Cy5-labelled CALM1, profiling panel (AID 1111); conditions: Cy5-CALM1 binding fluorescence, higher = more signal;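 also: labelled calmodulin applied in Tris saline Tween buffer holding calcium plus EGTA and DTT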
[18] = target: Calmodulin-1 (Homo sapiens) (UniProt P0DP23); assay: small molecules binding Ca-loaded calmodulin-1 – biochemical, small-molecule microarray, Cy5-labelled CALM1, plus calcium, artefact control for SMM control-protein annotation, profiling panel (AID 1112); conditions: Cy5-CALM1 binding fluorescence, higher = more signal;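 also: score merges spot fluorescence with signal to noise from triplicate slides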
[19] = probe aWnt5a binding to arrayed compounds – biochemical, biotinylated probe, 635/667 nm fluorescence, primary screen (AID 1113); conditions: small-molecule microarray, higher = more signal;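 also: score merges 667 nm fluorescence intensity with signal-to-noise per printed feature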
[20] = probe aShh binding to arrayed compounds – biochemical, biotinylated probe, 635/667 nm fluorescence, primary screen (AID 1114); conditions: small-molecule microarray, higher = more signal;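 also: probe is biotin-labelled aShh protein from a stem cell growth factor screen; measures binding of labelled protein to compounds printed on the slide; score merges feature fluorescence at 667 nm with signal-to-noise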

| SMILES | composite z-score [1] | composite z-score [2] | composite z-score [3] | composite z-score [4] | composite z-score [5] | composite z-score [6] | z-score [7] | composite z-score [8] | composite z-score [9] | composite z-score [10] | composite z-score [11] | composite z-score [12] | composite z-score [13] | composite z-score [14] | z-score [15] | composite z-score [16] | composite z-score [17] | composite z-score [18] | composite z-score [19] | composite z-score [20] |
| --- | --- | --- | --- | --- | --- | --- | --- | --- | --- | --- | --- | --- | --- | --- | --- | --- | --- | --- | --- | --- |
| O=C(NO)[C@]1(Cc2ccccc2)N=C(c2ccc(OCCCO)cc2)O[C@@H]1c1ccccc1 | -0.0613 | -1.1 | -0.174 | 1.3 | 0.256 | 0.694 | -4.02 (inactive) | -0.227 | -0.371 | -0.637 | 0.262 | -0.546 | -0.169 | -0.281 | -1.73 | -0.79 | -0.271 | 0.309 | -0.377 | 0.157 |
| C=CCC(OC(C)=O)[C@@H]1[C@@H](N(Cc2cccc3ccccc23)C(=O)Cc2ccc(OC)cc2)c2cc(OCCCO)ccc2N1C(=O)Cc1ccc(OC)cc1 (stereo not given in full) | -0.318 | -0.89 | -0.166 | -0.247 | 0.199 | 0.373 | -0.768 (inactive) | -0.0161 | -0.45 | 0.015 | -0.134 | 0.0484 | 1.21 | -0.05 | 0.217 | 0.119 | -0.294 | 0.14 | -0.014 | -0.153 |
| O=C(N1CCCCC1)[C@@]1(Cc2ccccc2)N=C(c2ccc(OCCCO)cc2)O[C@H]1c1ccccc1 | 0.368 | 0.966 | 0.293 | 1.43 | 1.26 | 1.31 | -1.96 (inactive) | 0.942 | 0.258 | -0.32 | 0.606 | 0.0474 | 0.766 | 0.73 | -2.94 | -0.458 | 2.45 | 1.09 | 0.801 | 0.106 |
| CC(C)[Si](C#C[Si](C(C)C)(C(C)C)C(C)C)(O[C@H](C)c1cn([C@H](C)c2ccccc2)nn1)C(C)C | 0.5 | 0.987 | -0.0525 | 0.366 | 0.106 | 0.351 | -1.8 (inactive) | 0.597 | 0.339 | 0.292 | 0.806 | 0.538 | -0.269 | 0.946 | 0.0537 | 0.188 | 0.242 | -0.479 | -0.131 | -0.138 |
| CC(C)NC(=O)[C@@H]1c2ccccc2C(=O)N(Cc2cc(F)cc(C(F)(F)F)c2)[C@H]1c1ccc(CO)cc1 | -1.34 | -0.706 | 0.0629 | 1.51 | 0.478 | 0.94 | -1.05 (inactive) | -0.535 | -0.825 | -0.979 | -1.17 | -0.833 | -0.476 | 0.719 | 0.32 | -0.556 | 0.343 | 0.916 | -0.25 | -0.321 |
| C=C1C=C(Br)C2(OCCCO2)[C@H]2OC12 (stereo not given in full) | 0.104 | 0.0347 | -0.076 | 0.313 | -0.118 | -0.533 | -0.0861 (inactive) | 0.125 | 0.259 | 0.442 | 0.322 | 0.536 | 0.831 | -0.524 | 1.38 | 0.333 | -0.367 | -0.755 | -0.176 | 0.0684 |
| COC(=O)[C@@]1(CCC(=O)OC(C)(C)C)COC(c2ccc(OCCCO)cc2)=N1 | -1.99 | -1.84 | -0.36 | -1.07 | 0.623 | 1.18 | -0.493 (inactive) | -1.2 | -1.19 | -1.82 | -2.47 | -2.17 | -0.0726 | -1.42 | 0.136 | -1.57 | -0.683 | 0.674 | -0.197 | -0.0626 |
| [N-]=[N+]=NCc1ccccc1C[C@@]1(C(=O)NCc2ccccc2)N=C(c2ccc(OCCCO)cc2)O[C@@H]1c1ccccc1 | -0.41 | -0.0209 | 0.0139 | 0.92 | 0.928 | 1.12 | -1.4 (inactive) | 0.185 | 0.6 | -0.471 | -0.159 | -0.373 | 0.661 | 0.212 | -3.05 | -0.592 | 1.43 | 1.21 | 0.0761 | 0.0644 |
| C=CCOC(=O)[C@H]1[C@@H]2C(=O)O[C@@H](c3ccccc3)[C@@H](c3ccccc3)N2[C@@H](c2ccc(OCCOC(=O)[C@H]3C[C@H]4C(=O)N5CCC[C@H]5C(=O)N4[C@H]3c3cccc(OCCO)c3)cc2)[C@]12C(=O)Nc1ccccc12 | 1.54 | 1.04 | -0.0828 | 1.52 | -0.125 | 0.297 | -0.676 (inactive) | 0.795 | 1.31 | 0.649 | 0.978 | 0.732 | 0.186 | 1.05 | -1.01 | 0.427 | 0.384 | 0.0829 | -0.0607 | 0.263 |
| COc1ccc(CCNC(=O)[C@@]2(Sc3ccc(C)cc3)CC(=O)N(Cc3ccccc3)[C@@H]2c2ccc(CO)cc2I)cc1 | -0.814 | -0.915 | -0.119 | 1.16 | -0.0607 | 0.566 | -1.24 (inactive) | -0.553 | -0.407 | -0.46 | 0.149 | 0.0928 | 0.761 | 0.152 | -2.18 | -1.46 | -0.615 | -0.0032 | -0.17 | -0.596 |
| C=CCNC(=O)[C@H]1[C@@H]2C(=O)O[C@@H](c3ccccc3)[C@@H](c3ccccc3)N2[C@@H](c2ccccc2OCCO)[C@]12C(=O)N(C(=O)OCCOC)c1ccc(C#CCCO)cc12 | 1.59 | 1.12 | 0.596 | 0.745 | 1.73 | 0.981 | -0.485 (inactive) | 1.35 | 1.2 | 0.843 | 1.24 | 0.983 | 1.01 | 0.188 | -2.5 | 1.06 | 1.78 | 1.08 | 0.0722 | 0.715 |
| COc1ccc([Si](C)(C)[C@H]2[C@H](CCO)O[C@@]3(C(=O)N(Cc4ccc(N5C(=O)c6cccc7cccc5c67)cc4)c4ccccc43)[C@@H]2C)cc1 | -0.688 | -0.601 | -0.272 | 0.706 | 0.147 | 0.742 | -2.46 (inactive) | -0.0426 | -0.603 | -0.482 | -0.959 | -0.397 | 0.48 | 0.0848 | -4.78 | -0.385 | 1.57 | 1.28 | -0.129 | -0.138 |
| C=CCC(OC(C)=O)[C@@H]1[C@@H](N(Cc2cccc3ccccc23)C(=O)c2cccc3ccccc23)c2cc(OCCCO)ccc2N1C(=O)Cc1ccc(OC)cc1 (stereo not given in full) | 0.0439 | 0.171 | 0.0073 | 0.387 | 0.15 | 0.213 | -2.53 (inactive) | 0.481 | 0.311 | 0.129 | 0.478 | 0.388 | 1.18 | -0.37 | -0.348 | 0.384 | 0.293 | 0.394 | -0.0107 | 0.0284 |
| CC(C)C(CO)N1C(=O)[C@@H]2[C@H]3C(=O)OCC=C[C@H]3OC23C=CCN(Cc2ccccc2)C(=O)[C@@H]13 (stereo not given in full) | -0.282 | -0.316 | -0.287 | -0.734 | -0.26 | 0.0297 | -0.346 (inactive) | -0.367 | -0.882 | -1.12 | -0.718 | -0.149 | 0.859 | -1.25 | -0.498 | -0.275 | -0.886 | -0.783 | -0.256 | 0.0141 |
| Cc1ccc(N2C(=O)c3ccccc3[C@](C)(C(=O)NC3CC3)[C@@H]2c2ccc(CO)cc2)nc1 | 0.381 | -0.591 | -0.0564 | -0.168 | 0.931 | 0.541 | 0.466 (inactive) | -0.0779 | -0.0639 | -0.0541 | 0.44 | 0.272 | 1.13 | -1.22 | 0.344 | 0.129 | -2.49 | -0.231 | -0.0792 | -0.341 |
| C[N+](C)(C)CCCC[C@@H]1NC(=O)[C@H]2C[C@@H](C(=O)NCCCCCN)[C@@H](c3cccc(OCCO)c3)N2C1=O | 0.387 | 0.526 | 0.162 | 1.19 | 1.23 | 1.02 | -1.82 (inactive) | 0.837 | 0.985 | -0.0784 | 0.564 | 0.044 | 1.63 | 1.2 | -0.295 | -1.17 | 1.3 | 0.767 | 0.133 | 0.302 |
